Assay: redox cycling hydrogen peroxide generation, dose response, artefact control for Plk1 PBD inhibitor project, biochemical, 1 mM DTT (AID 936)
Details: Redox cycling H2O2 generation, cell-free; call rule not given here

EC50, inactive:
O=C(O)COc1ccc(Br)cc1/C=N/O > 50 µM, CCC(Sc1nc2n[nH]c(C)c2c(=N)n1-c1cccc(Cl)c1)C(=O)NCCOC (stereo not drawn) > 50 µM, O=C1C(C2=C(O)c3ccccc3C2=O)=Nc2ccccc21 > 50 µM

— PubChem BioAssay AID936 (University of Pittsburgh Molecular Library Screening Center, 2007)
